The values that follow come from the supplement of paper PMC3334620.

In all, about 33,000 sequences were measured (“E-score (-0.5 to 0.5)”: median about -0.0014, highest 2% from about 0.25 on). Only a selection was taken, and the highest values are over-represented in it overall.

The target in the assay is T1, Cad1 (UniProt P24813).
T1 sequence: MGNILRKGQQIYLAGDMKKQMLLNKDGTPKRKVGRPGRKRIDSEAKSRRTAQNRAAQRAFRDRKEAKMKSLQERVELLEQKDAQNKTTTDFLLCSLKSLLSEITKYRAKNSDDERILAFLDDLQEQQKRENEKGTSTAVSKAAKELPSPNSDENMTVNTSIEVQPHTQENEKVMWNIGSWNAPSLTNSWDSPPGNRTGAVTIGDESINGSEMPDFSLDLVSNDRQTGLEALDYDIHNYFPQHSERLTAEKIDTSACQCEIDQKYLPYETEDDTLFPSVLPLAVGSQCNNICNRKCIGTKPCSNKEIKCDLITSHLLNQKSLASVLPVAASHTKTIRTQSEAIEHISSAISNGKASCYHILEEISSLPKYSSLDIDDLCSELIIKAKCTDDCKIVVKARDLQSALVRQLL
The assay is described as follows: PBM E-score (8-mer binding enrichment) (E-score (-0.5 to 0.5)); higher = stronger / more preferred TF binding. The conditions noted are these: protein concentration: 100 nM; construct: GST-full length. As for the experimental part:
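Universal 'all 10-mer' protein binding microarrays (Agilent AMADID 015681) probed with GST-tagged S. cerevisiae TFs (full-length or DBD) made by in vitro transcription/translation (PURExpress), about 100-200 nM. Bound TF was detected with fluorescent anti-GST. Each ungapped 8-mer (which stands for itself and its reverse complement) is scored by the PBM enrichment score (E-score), a modified Wilcoxon-Mann-Whitney statistic from -0.5 to +0.5, computed with the Universal PBM Analysis Suite. Scale: above 0.35 generally sequence-specific binding.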
Take AGCGCGCC: the “PBM E-score” value came to 0.082.
As for ACTAATCG, the figure is 0.356.
As for GAGTATCA, the “PBM E-score” value was -0.045.
As for CGAAGAGA, the “PBM E-score” value was 0.106.
On to CAGCGGTC, for which the “PBM E-score” value is -0.229.
On to CCTGCTAG, for which the “PBM E-score” value was -0.182.
Regarding AATCTAGC, the “PBM E-score” value was 0.08.
The same measure for CTCGGGCA: 0.0974; for CATGCATC: 0.148.
The same measure for CGGACACA: 0.00739; for AATACACT: 0.158.
For the sequence ATTAGTGC, the “PBM E-score” value turned out to be 0.353.
As to AACGTAAT, the “PBM E-score” value stood at 0.261.
For the sequence TCGATTAA, the “PBM E-score” value amounted to 0.301.
As to ATGACTAA, the “PBM E-score” value is 0.377.
Consider CAAAGAGA, for which the “PBM E-score” value was found to be -0.113.
For the sequence ACACCTGC, the “PBM E-score” value is 0.0761.
Consider GGTGCATA, for which the “PBM E-score” value was determined as 0.00671.
As to GACGTATC, the “PBM E-score” value was determined as -0.107.
Turning to AATATCCT, the “PBM E-score” value was -0.0122.
Regarding ACAATTAA, the “PBM E-score” value was 0.148.
Consider ATAATACA, for which the “PBM E-score” value was found to be 0.263.
With GGAGCGCC, the “PBM E-score” value was -0.252.
As to ATTCATCA, the “PBM E-score” value was 0.132.
Regarding GGGACGAA, the “PBM E-score” value was -0.108.
Consider ACACAAAA, for which the “PBM E-score” value was 0.0974.
As to TCATATGA, the “PBM E-score” value worked out at 0.321.
In the case of TTCAAAAA, the “PBM E-score” value amounted to -0.0855.
As for AGCAACGG, the figure is 0.0958.
Take TACAGTAA: the “PBM E-score” value was 0.0528.
Take TTAGATAA: the “PBM E-score” value is 0.105.
As for AACATTAA, the figure is 0.127.
As to TTGGTAAA, the “PBM E-score” value came to 0.073.
Take CCCTAATC: the “PBM E-score” value is -0.076.
As to GTCACTTA, the “PBM E-score” value came to 0.151.
The same measure for GACTAATC: 0.362.
Turning to GCGATTAA, the “PBM E-score” value was found to be 0.123.
As for AGTTGGAT, the figure is -0.0953.
As for AACCAATT, the figure is 0.297; as for ATTAATGG, 0.239; as for ATTTTTAC, 0.0299.
Take GAACGTTC: the “PBM E-score” value turned out to be -0.0713.
For the sequence ACACGAAA, the “PBM E-score” value was 0.257.
On to ATATCAAA, for which the “PBM E-score” value was 0.0329.
In the case of ACATCCCG, the “PBM E-score” value stood at 0.147.
With CTAGCTAG, the “PBM E-score” value amounted to 0.279.
TGGAGAAA: the “PBM E-score” value worked out at -0.151.
On to ATTATTAA, for which the “PBM E-score” value was determined as 0.384.
The same measure for ATGTCTGA: 0.129.
Consider AATTAAGT, for which the “PBM E-score” value was determined as 0.181.
With ATTACCAA, the “PBM E-score” value worked out at 0.292.
The same measure for CGCGTGAC: 0.056; for GTGACTTA: 0.1; for ACTTACAA: 0.278.
Take AAGTCGAA: the “PBM E-score” value came out at -0.0588.
For the sequence AACCCCAA, the “PBM E-score” value amounted to 0.113.
Take CGATATTC: the “PBM E-score” value worked out at 0.173.
Take TCGCGAAA: the “PBM E-score” value turned out to be 0.168.
Regarding CTTTGTTC, the “PBM E-score” value is 0.0827.
Turning to AAAAATTG, the “PBM E-score” value is -0.134.
As for GGTAGTAA, the figure is -0.0434.
Regarding AAATTAAA, the “PBM E-score” value is 0.257.
As to GGAACTAC, the “PBM E-score” value was -0.0515.
With TCTTAGCA, the “PBM E-score” value was -0.0984.
As for GAGAACTA, the figure is 0.103.
Consider ACGAAAGT, for which the “PBM E-score” value amounted to 0.0253.
GTTGCTTA: the “PBM E-score” value was 0.261.
ATAGAATC: the “PBM E-score” value was -0.129.
Take CTGCATTA: the “PBM E-score” value was 0.014.
Take CCTGATTA: the “PBM E-score” value came to 0.31.
As for ACGCTGAT, the figure is 0.166; as for TATTTTAA, 0.107.
As to AGCCGCTG, the “PBM E-score” value is -0.0754.
Regarding AGACGCAC, the “PBM E-score” value was determined as 0.0398.
For TAAACTAA, the “PBM E-score” value is 0.186.
As for CATCGATG, the “PBM E-score” value is 0.169.
For ATATATAG, the “PBM E-score” value is 0.175.
The same measure for ACGGATAA: 0.0973; for CTCACCGA: -0.12.
The same measure for AATCCGGA: 0.306.
The same measure for ACGCATGC: 0.283.
As to CATTAATC, the “PBM E-score” value was 0.153.
As for GTTACATA, the “PBM E-score” value came to 0.253.
On to CCATCATA, for which the “PBM E-score” value was -0.27.
For AATATAAA, the “PBM E-score” value came to 0.251.
On to GATTACGA, for which the “PBM E-score” value was determined as 0.318.
